# Bioassay records: PubChem BioAssay, National Center for Advancing Translational Sciences (NCATS)
# IL-1B inflam inh: inhibitors of inflammasome signaling (IL-1 beta secretion). activity change, % at 57.5 µM. 360,000 compounds, 4.7% hits. THP-1 LPS/ATP IL-1B secretion, AlphaLISA, 16 h; stronger effect = lower value; in the data active means activity change below about -50%; inconclusive means mostly about -30% to -49%
#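 Secreted IL-1B measured by AlphaLISA bead assay after 16 h compound exposure of THP-1 cells; compounds (final up to 57.5 uM) added 1 h before LPS (250 ng/mL) and ATP (1.25 mM) stimulation; lower signal means less secretion.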
# Six1-Eya2 blk: blocks human Six1 binding to Eya2 | Q15475+O00167 | AlphaScreen GST-Six1/His-Eya2 binding, biochemical; stronger effect = lower value | activity change, % (no concentration beside the values) | 360,000 compounds, 0.56% hits | AID 651725; in the data active means activity change below about -65%; inconclusive means mostly about -30% to -63%
# Target sequence (O00167 whole entry, looked up): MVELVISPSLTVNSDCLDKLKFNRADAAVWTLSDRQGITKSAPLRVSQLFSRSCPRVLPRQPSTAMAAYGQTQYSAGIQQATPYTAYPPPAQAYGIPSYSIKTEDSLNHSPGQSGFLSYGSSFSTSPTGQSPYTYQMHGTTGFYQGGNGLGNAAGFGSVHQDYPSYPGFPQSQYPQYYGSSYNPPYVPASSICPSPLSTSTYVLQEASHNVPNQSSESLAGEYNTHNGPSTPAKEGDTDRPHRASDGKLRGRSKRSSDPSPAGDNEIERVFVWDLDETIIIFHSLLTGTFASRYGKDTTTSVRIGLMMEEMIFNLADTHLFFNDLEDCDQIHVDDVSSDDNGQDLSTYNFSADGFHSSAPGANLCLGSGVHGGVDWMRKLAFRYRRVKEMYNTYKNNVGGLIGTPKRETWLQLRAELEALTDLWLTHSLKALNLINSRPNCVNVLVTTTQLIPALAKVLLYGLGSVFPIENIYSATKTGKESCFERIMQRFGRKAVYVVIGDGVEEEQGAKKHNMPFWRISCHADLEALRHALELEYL
# Target sequence (Q15475 whole entry, looked up): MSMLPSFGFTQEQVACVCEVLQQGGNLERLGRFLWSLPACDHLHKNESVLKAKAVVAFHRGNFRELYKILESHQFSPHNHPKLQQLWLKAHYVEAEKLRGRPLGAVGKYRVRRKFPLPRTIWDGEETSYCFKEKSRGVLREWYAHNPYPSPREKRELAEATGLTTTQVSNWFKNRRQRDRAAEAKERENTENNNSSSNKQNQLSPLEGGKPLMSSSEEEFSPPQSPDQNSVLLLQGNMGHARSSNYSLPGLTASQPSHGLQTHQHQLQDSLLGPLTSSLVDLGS
#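 AlphaScreen luminescence read after one hour at 37 °C in darkness. Pin-transferred compounds met GST-Six1 and His-Eya2 protein (5X stock 250 nM/500 nM) plus glutathione donor and Ni-chelate acceptor beads (5X, 50 ug/mL).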
# DT40 TDP1 CPT: DT40-hTDP1 cell growth loss with CPT; chicken DT40 Tdp1-/-;hTDP1 cells + 20 nM CPT, ATP luminescence, 48 h; Potency, µM (top dose mostly 46.2 µM), without a hit: at the highest dose activity change, negative = growth inhibition, actives largely listed as inhibitors; 420,000 compounds, 12% hits; further: potency means the concentration at half of the fitted maximal effect; nearly all actives have a fitted effect of over 55% in size
#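 Chicken DT40 Tdp1-/- cells stably complemented with human TDP1 were seeded at 400 cells/well in medium containing 20 nM camptothecin, exposed to pin-transferred compounds, and grown at 37 °C for at least 48 hr. Viability was read as ATP luminescence.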
# TDP1 cell noCPT: qHTS for Inhibitors of human tyrosyl-DNA phosphodiesterase 1 (TDP1): qHTS in cells in absence of CPT; 420,000 compounds, 15% hits; Potency, µM (top dose mostly 46.2 µM), inactives show top-dose activity change, negative = growth inhibition, hits mostly inhibitors; DT40 Tdp1-/- hTDP1 cells, no CPT, ATP luminescence, 48 h; further: potency means the concentration at half of the fitted maximal effect; nearly all actives have a fitted effect of over 55% in size
#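 Growth of hTDP1-complemented DT40 Tdp1-knockout cells is measured by ATP luminescence after at least 48 hr compound exposure at 37 °C, with DMSO substituting for the 20 nM CPT used in the parallel screen.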
# CtBP-E1A inh: blocks the CtBP interaction with E1A; 340,000 compounds, 0.49% hits; activity change, % (concentration not given with the values); AlphaScreen GST-E1A/His-CtBP binding, 1536-well; stronger effect = lower value; in the data active means activity change below about -65%; inconclusive means mostly about -30% to -63%
#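 AlphaScreen with 125 nM GST-E1A and 125 nM His-CtBP (5X stocks) in Tris pH 8.0, 300 mM NaCl, BSA, Tween 20, TCEP. Compounds preincubated 2 h at 37 deg C, then glutathione donor/nickel acceptor beads added for 1 h at 37 deg C in dark.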
# TDP1 inh: inhibitors of human tyrosyl-DNA phosphodiesterase TDP1. Q9NUW8. recombinant TDP1, AlphaScreen DNA substrate cleavage. Potency, µM (doses to about 130 µM), without a hit: at the top dose activity change, negative = inhibition, actives largely listed as inhibitors. 350,000 compounds, 0.28% hits. AID 485290; further: potency means the concentration at half of the fitted maximal effect; nearly all actives have a fitted effect of over 40% in size
#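 Signal: AlphaScreen proximity between streptavidin donor and anti-FITC acceptor beads on intact substrate. Reaction: Tdp1 1 nM, substrate 15 nM final, 5 min RT after 15 min compound preincubation.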
# * marks the source's active call; other numbers are inactive results; ? = inconclusive; / = not tested or not shown. Rows were chosen to be rich in hits. Some 18% of all compounds tested hit in one or more screens of this group. Unless noted, the call rests on the fitted dose curve; in most records, active means well fitted curve in the direction sought with a large enough effect; inconclusive means small, poorly fitted or top-dose-only effect, or another doubt; inactive means no such curve, though single readings can be large; an effect the other way counts as inactive or inconclusive. On the % scale 0 is the no-effect control and ±100 the full control effect.
SMILES,IL-1B inflam inh,Six1-Eya2 blk,DT40 TDP1 CPT,TDP1 cell noCPT,CtBP-E1A inh,TDP1 inh
CCC(=O)Nc1c2c(nn1-c1ccc([N+](=O)[O-])cc1)CS(=O)(=O)C2,13,4,8%,2%,1,/
Cc1nc2ccccc2nc1OCc1cccc(Cl)c1,19,5,?,15µM*,10,1%
CC1CCCN(C(=O)C2CCN(CCCc3ccccc3)CC2)C1 (stereo not drawn),-11,-1,?,-30%,0,7%
Cc1ccccc1N(CC(=O)N1CCc2ccccc2C1)S(C)(=O)=O,3,2,-6%,15%,6,2%
CCCCCN=CC1=C(O)CC(c2ccccc2)CC1=O (stereo not drawn),-6,6,10%,-5%,15,1%
COc1cc(-c2cnc3c(NC=O)cc(-c4cccnc4)cn23)cc(OC)c1OC,99,?,2.9µM*,2.9µM*,?,/
COc1ncnc2c1ncn2CCCNCC(C)c1ccccc1 (stereo not drawn),-9,1,3%,-8%,2,/
CN(C)S(=O)(=O)c1ccc(N2CCCC2)c(C(=O)Nc2nc3ccccc3s2)c1,?,-23,?,?,-7,4%
COc1ccnc(Oc2cccc(C(F)(F)F)c2)c1C(=O)N/C=N/OCc1ccccc1F,-59*,-2,?,21µM*,1,/
CCc1noc(C)c1C(=O)Nc1nc2ccc(F)cc2s1,48,7,7%,-16%,-1,-9%
CN(C)c1ccc(NC(=O)Nc2ccc3c(c2)c(=O)n(C)n3Cc2ccccc2)cc1,-10,?,23µM*,16µM*,-27,/
CCOC(=O)[C@]12CCCC=C1N(CCC1=CCCCC1)C(=O)[C@H](CC(=O)NCc1ccc(OC)c(OC)c1)C2,-14,-11,15µM*,15µM*,-14,/
O=C(CCc1ccc(S(=O)(=O)N2CCOCC2)cc1)NCCc1ccccn1,14,4,3%,-13%,3,2%
CCOc1ccc2c3c(c(=O)oc2c1OCC)CCCC3,-52*,14,?,?,15,0%
COc1ccc(C(=O)NCC(c2ccc3c(c2)OCO3)N2CCN(c3ccc(F)cc3)CC2)cc1 (stereo not drawn),/,/,3.3µM*,1.6µM*,/,10%
CN(C)S(=O)(=O)c1cc(NC(=O)COC(=O)CC2CC3CCC2C3)ccc1Cl (stereo not drawn),9,3,-5%,-12%,/,-3%
O=C(CSc1nnc(-c2ccc(Cl)cc2)n1-c1ccc(Cl)cc1)N/N=C/c1ccco1,0,-18,21µM*,?,2,1%
CC(C)NC[C@@H](O)COc1ccc(CC(N)=O)cc1,1,7,-10%,9%,-18,/
O=C1CN(C(=O)c2ccc(Br)o2)C(c2ccccc2)c2cc(Cl)ccc2N1 (stereo not drawn),-19,-17,15µM*,?,-6,9%
COc1ccc(CNC(=O)/C(C#N)=C2\N=C(NC(=O)c3cccs3)c3ccccc32)cc1,-9,-12,26µM*,?,-16,4%
COc1cc(C#Cc2c(-c3cncn3C)n(C)c3ccc(-c4ccc(CN5CCOCC5)cc4)cc23)cc(OC)c1,-26,-22,5.8µM*,8.2µM*,-23,4%
Cc1cc(C(=O)Nc2c(C)nn(Cc3ccc(F)cc3)c2C)on1,-1,6,8%,-13%,-8,-5%
Cc1ccc(NC(=O)c2sccc2SCc2cccc(C(F)(F)F)c2)cc1,-12,31,18µM*,18µM*,42,-10%
Cc1csc2c(N3CCN(C(=O)Nc4ccccc4)CC3)ncnc12,?,-25,9.2µM*,16µM*,?,6%
COc1ccc(CCNC(=O)CCn2c(SCC#N)nc3ccccc3c2=O)cc1OC,8,9,?,?,2,-2%
Cc1onc(-c2ccccc2Cl)c1C(=O)Nc1nc2ccc(S(C)(=O)=O)cc2s1,-2,2,8.2µM*,9.2µM*,-10,5%
